# Bioassay records: PubChem BioAssay, Broad Institute
# Tgondii IFNg: T. gondii growth inhibition with IFN-gamma, primary screen, cell-based; Toxoplasma gondii growth in IFN-gamma-treated host cells; stronger effect = lower value; activity change, negative = inhibition, % (no concentration beside the values); hit rate 3.8% among 69,000; AID 1259416, 2018; in the data active means activity change below about -70%, passing the limit was not always enough;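 further: host cells are HeLa cells infected with Toxoplasma gondii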
# Numbers stand for hits; i = inactive; ! = not active in a repeat. The sample as a whole holds a higher share of hits than the screen did.
SMILES,Tgondii IFNg
Cc1ccc(CN2CCOCC3(CCN(Cc4nccn4C)C3)C2)s1 (configuration not stated),i
Nc1nc2c(cnn2CCc2ccccc2)c2nc(-c3ccco3)nn12,i
CCCSCCCNc1nc(-c2nnc(-c3ccc(C)cc3)o2)nc2ccccc12,i
CC(=O)c1ccc2c(c1)N(CCCN1CCC(CCO)CC1)c1ccccc1S2,i
Cc1cnccc1N1CCCN(C2CCC3(CCNCC3)CC2)CC1,i
NC1=NN=C(c2ccc3c(c2)OCCO3)CS1,-81
O=C1N(c2ccccc2)C(=O)N(c2ccccc2)C2c3ccccc3C=CN12 (configuration not stated),i
CCCC#Cc1ccc([C@H]2[C@@H](CO)N(C(=O)NC(C)C)[C@@H]2CNC(C)=O)cc1,i
NCC(=O)Nc1ccc(-n2nc(C(F)(F)F)cc2-c2ccc3c(ccc4ccccc43)c2)cc1,-87
CCOC(=O)c1nc(NCCCN2CCN(Cc3ccccc3)CC2)c2ccccc2n1,i
CN(C)S(=O)(=O)c1ccc2c(c1)CCN2C(=O)c1cncc(Br)c1,i
CCCN1C(=O)CCc2cc(NC(=O)c3ccsc3)ccc21,i
O=C1CCCN1CC1CN(C(=O)c2ccccn2)Cc2nccn2C1 (configuration not stated),-98
CCC1(c2ccccc2)OC(/C=C/c2ccccc2)Nc2ccccc21 (configuration not stated),i
O[C@H]1CN(c2nc3ccccc3s2)C[C@@H]1N1CCN(c2ccccn2)CC1,i
COC(=O)CNC(=O)CS(=O)(=O)C(C)C,i
O=C(CCc1cccnc1)N[C@@H]1c2ccccc2C2(CCNCC2)[C@H]1O,i
CCCn1c(=O)c(-c2nc(-c3ccc(SC)cc3)no2)c(O)c2ccccc21,i
O=C(NC[C@@H]1CCNC[C@H]1O)c1ccc2c(c1)CCO2,i
CC1(C)C2CC[C@]3(C)[C@H](C(=O)C=C4[C@@H]5C[C@@](C)(C(=O)O)CC[C@]5(C)CC[C@]43C)[C@@]2(C)CC[C@@H]1OC(=O)CCC(=O)O (some centres not stated),i
Cc1noc(C)c1CN1CCC2(CC(=O)N(c3cccc(F)c3)C2)C1 (configuration not stated),i
CCS(=O)(=O)N1CCC2(CC1)CN(C(=O)c1cccc(F)c1)[C@@H](CO)c1c2c2ccc(OC)cc2n1C,i
Cc1[nH]cnc1-c1nccn1CCc1c(C)n2c3c(cccc13)CCC2,i
Clc1ccc(C2CC(c3ccco3)=Nc3ccccc3S2)cc1 (configuration not stated),i
O=S(=O)(c1cc(-c2nnc(C3CCC3)o2)co1)N1CCC(N2CCCCC2)CC1,i
SMILES,Tgondii IFNg
O=c1[nH]cnc2c(Br)cc(Br)cc12,i
CCC(NC(=O)c1cccc(F)c1OC)c1ccccn1 (configuration not stated),i
COc1cc2c(cc1-c1nccn1CCN1CCCOC1=O)CCC2,i
CC1CCN(S(=O)(=O)c2ccc3c(ccc(=O)n3CC(=O)NCc3ccc(Cl)cc3)c2)CC1,i
O=S(=O)(c1ccccc1C(F)(F)F)N1CCC2(CC1)Nc1cc(F)ccc1-n1cccc12,i
CN(C)CCNC(=O)c1cc2cc(S(=O)(=O)N(C)C)ccc2n1Cc1ccncc1,i
COc1ccc(C2=CCCS2(=O)=O)c2ccc(C)nc12,i
O=C(CCc1ccccc1)Nc1ccc(Cl)cn1,i
C[C@@H]1CN([C@H](C)CO)C(=O)c2cc(/C=C/c3ccccc3)cnc2O[C@@H]1CN(C)S(=O)(=O)c1ccccc1F,-88
O=C(c1cccc(-c2ncc[nH]2)c1)N1CC[C@@H](c2ccc(F)cc2)[C@H](O)C1,i
COc1ncccc1C(=O)N1CCC(O)(c2ccc3nc(C)ccc3c2)CC1,i
CC(C)(C)c1cc(C(=O)CSc2nc3ccccc3[nH]2)cc(C(C)(C)C)c1O,i
O=C(Nc1c(C(=O)NCc2cccnc2)[nH]c2ccccc12)c1ccc(Cl)cc1,i
CCOc1ccc(-c2nc(Cn3nnc(C(=O)Nc4cc(C)cc(C)c4)c3C)c(C)o2)cc1,i
Cc1cccc(-c2nnc(-c3nc(NCc4ccccc4)c4ccccc4n3)o2)c1,-107
Cc1cccc(NC(=O)CN2C(=O)CCc3cc(S(=O)(=O)N4CCC(C)CC4)ccc32)c1,i
Cc1ccc(-c2nc3c(s2)CN(S(=O)(=O)c2ccccc2C)CC3)cc1,-90
Cc1cccc(OCC(=O)N2CCC3(CC2)Nc2ccc(Cl)cc2-n2cccc23)c1,-107
CC1=NN(C2CCS(=O)(=O)C2)C(=O)C1(Sc1ccccc1)Sc1ccccc1 (configuration not stated),-93
CCCN1C(=O)CCc2cc(NC(=O)Cc3ccc(Cl)cc3)ccc21,i
CCCCCS(=O)(=O)CCCCCCCCCCn1c(-c2ccc(O)cc2)c(C)c2cc(O)ccc21,-78.7
FC(F)(F)c1cccc(OCc2ccc(-c3ncns3)cc2)c1,i
Fc1ccc(C(CCCN2CCN3CCCCC3C2)c2ccc(F)cc2)cc1 (configuration not stated),i
Cc1cccc(Cn2nc(C(C)(C)C)cc2C(=O)O)c1,i
CN(C)S(=O)(=O)c1ccc2c(c1)cc(C(=O)NCc1ccccc1)n2Cc1ccncc1,i
SMILES,Tgondii IFNg
Cc1ccsc1/C=N\NC(=O)c1ccc2c(c1)OCO2,i
COc1ccccc1-n1c(-c2ccc(Br)cc2)cc2c1CC(C)(C)CC2=O,-92
CCC(C(=O)Nc1ccc(NC(=O)c2ccc(C)o2)cc1)n1cccn1 (configuration not stated),i
Cc1nc(-c2ccc(F)cc2)sc1CCNC(=O)Cc1ccc(F)cc1,i
O=C1CC2(CCN(C(=O)Cc3ccc4c(c3)OCO4)CC2)CN1,i
C=CCSC(C)C(=O)Nc1ccc(NC(=O)C(C)(C)C)c(Cl)c1 (configuration not stated),i
CCC(=O)NCc1ccccc1-c1cnc2ccccc2c1,i
CC1(C)Cc2ccccc2-c2nc(-c3ccccc3)oc(=O)c21,i
CCOc1ccccc1NC(=O)CC(=O)NC[C@H]1C[C@H]2C=C[C@H]1C21CC1,i
Cc1ccccc1-c1noc(CN[C@@H]2c3ccccc3C[C@@H]2O)n1,i
CCOc1ccc(C(=O)NCCc2csc(-c3cccc(F)c3)n2)cc1,i
O=C(Nc1ccccc1)N(Cc1ccc(Cl)cc1)Cc1nc2ccccc2c(=O)[nH]1,i
O=C(c1ccco1)N1CCC2(CC1)COC(COc1ccccn1)C2 (configuration not stated),i
CCCCNC(=O)CCC1N=C2c3ccccc3N=C(SCc3ccccc3Cl)N2C1=O (configuration not stated),i
O=S(=O)(c1ccc(Cl)s1)N1CCC2(CC1)Nc1ccccc1-n1cccc12,i
CC[C@@]1(O)C(=O)OCc2c1cc1n(c2=O)Cc2cc3c(CN(C)C)c(O)ccc3nc2-1,-78.5
COC(=O)c1ccc(C(=O)OC)c(NC(=O)C(C)C)c1,i
O=C(Cc1ccc(O)cc1)NCCNC(=S)Nc1ccc(Cl)cc1,-96
O=C(Cn1nnc(-c2ccc(C(F)(F)F)cc2)n1)Sc1ccc(F)cc1F,i
CCCc1c(C(=O)OCC)cnn1-c1ncc(C(=O)OC)c(C(F)(F)F)n1,i
CNC(=O)[C@@H]1CC2CN(S(=O)(=O)c3ccccc3)CC2N1C(C)=O (some centres not stated),i
CSc1ccc(C2c3[nH]c4ccccc4c3CCN2C(=O)c2ccccc2)cc1 (configuration not stated),-88
Cc1ccccc1-c1ccccc1C(=O)NCCC1CN(C)CCO1 (configuration not stated),i
